Experimental data reported in PubChem BioAssay AID1209 (Sanford-Burnham Center for Chemical Genomics, 2008).
Hit rate of the full screen: of about 190,000 compounds, about 810 (0.43%) were called active. Rule as the data show it: active = inhibition above about 50%; inactive = the rest. Only a selection was taken, and actives are over-represented in it overall.

Target: Mannose-6-phosphate isomerase (Homo sapiens) (UniProt P34949)
Test: inhibitors of human PMI, primary screen, biochemical, fluorescence intensity, coupled assay (AID 1209);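 also: plate controls were DMSO vehicle for no effect and wells lacking substrate for full effect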
Conditions: purified PMI enzyme, at 20 µM, stronger effect = higher value

Mannose-6-phosphate isomerase (Homo sapiens), sequence (P34949 whole entry, looked up): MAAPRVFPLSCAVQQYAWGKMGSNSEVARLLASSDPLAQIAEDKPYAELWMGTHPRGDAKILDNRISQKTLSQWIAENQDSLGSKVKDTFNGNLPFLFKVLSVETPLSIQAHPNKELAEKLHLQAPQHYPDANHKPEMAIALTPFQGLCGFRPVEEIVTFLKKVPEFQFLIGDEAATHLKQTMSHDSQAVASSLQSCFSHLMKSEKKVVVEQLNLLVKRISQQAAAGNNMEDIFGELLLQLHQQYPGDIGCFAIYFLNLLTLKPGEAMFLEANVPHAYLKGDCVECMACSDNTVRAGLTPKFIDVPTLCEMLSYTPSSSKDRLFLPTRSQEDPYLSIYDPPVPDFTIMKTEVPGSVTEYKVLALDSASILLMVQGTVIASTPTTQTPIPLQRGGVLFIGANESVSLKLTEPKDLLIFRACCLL

Row | SMILES | inhibition
1 | COC(=O)c1ccc2c(c1)C(=O)/C(=C/c1ccc(O)cc1)O2 | 8% (inactive)
2 | COC(=O)C1=C(C(=O)OC)SC2(S1)C(C(=O)OC)=C(C(=O)OC)SC1=C2c2cc(C)cc(C)c2NC1(C)C | 18.1% (inactive)
3 | COc1ccc(C(=O)Nc2c(Cl)cc(Cl)cc2C(=O)NCCN2CCOCC2)cc1 | 2.6% (inactive)
4 | Cc1nc(N2CCCCC2)c(C#N)c(C)c1[N+](=O)[O-] | 1.3% (inactive)
5 | O=C(Nc1cccc(S(=O)(=O)N2CCOCC2)c1)c1cn(-c2ccccc2)nc1-c1ccc(F)cc1 | 6.6% (inactive)
6 | CN(Cc1ccno1)Cc1cn(C)nc1-c1ccc(Oc2ccccc2)cc1 | 26.3% (inactive)
7 | Cc1c(C(=O)N2CCCCC2)sc(N)c1C#N | 8.9% (inactive)
8 | Cc1ccccc1Cn1ccc(NC(=O)c2cnn3cccnc23)n1 | 10.4% (inactive)
9 | COc1ccc(/C=C/C(=O)OCC(=O)Nc2c(C)cccc2C)cc1 | -7.6% (inactive)
10 | O=C(CC1C(=O)NC2CCCCC2N1C(=O)c1ccc(F)cc1)Nc1ccccc1 (stereo not drawn) | 0.9% (inactive)
11 | COc1ccc(-c2csc(Nc3ccc(S(=O)(=O)Nc4cc(C)on4)cc3)n2)cc1C | 18.4% (inactive)
12 | Cc1nn(C)c(C)c1CS(=O)(=O)c1ccccc1 | -8.9% (inactive)
13 | O=C(CCc1ccccc1)NC(=S)NCc1ccco1 | 7.5% (inactive)
14 | CCCCn1c(=S)[nH]c2ccc(N3CCOCC3)cc2c1=O | -8.1% (inactive)
15 | Cc1c(N=C2C=C(Br)C(=O)C(Br)=C2)c(=O)n(-c2ccccc2)n1C | 64.3% (active)
16 | CCN(CC)S(=O)(=O)c1ccc2c(c1)nc(CCC(=O)Nc1ccc(N3CCOCC3)cc1)n2C | 3.7% (inactive)
17 | O=C(O)c1ccc(Nc2ncnc3c2cnn3Cc2ccccc2)cc1 | 7.1% (inactive)
18 | CC(C)Cc1nnc(NC(=O)CS(=O)(=O)Cc2ccccc2)s1 | -0.2% (inactive)
19 | Clc1ccc(-c2nn3c(-c4ccccn4)nnc3s2)c(Cl)c1 | -4.5% (inactive)
20 | COc1ccc(C(NC(=O)/C=C\c2ccco2)c2ccc(OC)c(OC)c2)cc1 (stereo not drawn) | 3.2% (inactive)
21 | COC(=O)C(C)(C)ONC(=O)Nc1ccc(Br)cc1 | 17.3% (inactive)
22 | CCOC(=O)Cn1nc(C)n(-c2ccc(C(C)(C)C)cc2)c1=O | 12.5% (inactive)
23 | CCc1c(C)sc(NC(=O)C2CCCCC2C(=O)O)c1C(N)=O (stereo not drawn) | 72.1% (active)
24 | CC(C)c1ccc(C2CC(=O)N3CN(Cc4ccco4)CSC3=C2C#N)cc1 (stereo not drawn) | 52.6% (active)
25 | O=C(NCCCn1ccnc1)c1cc(-c2ccc(Br)cc2)on1 | -3.5% (inactive)

Row | SMILES | inhibition
26 | COC(=O)C1=C(C)N(Cc2ccco2)C(=O)/C1=C\c1ccc(N(C)C)cc1 | 63.9% (active)
27 | C=CCN1C(=O)C(C)(C)Nc2ccccc21 | 6.9% (inactive)
28 | N#CC(c1ccc(F)cc1)c1ccc(C(=O)c2ccc(F)cc2)cc1 (stereo not drawn) | 5.1% (inactive)
29 | COc1cccc(CNc2ccc(F)c(Cl)c2)c1OC | -0.3% (inactive)
30 | COC(=O)C1=C(C(=O)OC)SC(=C2C(=S)C(C)(C)N(C(=O)CC(C)C)c3ccccc32)S1 | 38.8% (inactive)
31 | CCCN(CC1CC1)c1nc(N)c2c(N)nc(OC)cc2c1C#N | 47.8% (inactive)
32 | Cc1c(N=CC=Nc2c(C)n(C)n(-c3ccccc3)c2=O)c(=O)n(-c2ccccc2)n1C | -0.3% (inactive)
33 | CCN(CC)S(=O)(=O)c1ccc(/C=C/C(=O)OCC(=O)Nc2ccc(S(N)(=O)=O)cc2)cc1 | 70.7% (active)
34 | Cc1ccc(N2C(=O)C3Sc4[nH]c(=O)sc4C(c4ccccc4)C3C2=O)cc1 (stereo not drawn) | 11.4% (inactive)
35 | Cc1ccc(O)c(CP(=O)(c2ccccc2)c2ccccc2)c1 | -4.9% (inactive)
36 | O=[N+]([O-])c1ccc(N/N=C/c2cccc(O)c2O)c(S(=O)(=O)N2CCOCC2)c1 | 16.7% (inactive)
37 | CCN(CC)c1ccc(/C=N/Nc2nc3ccccc3[nH]2)cc1 | 53% (active)
38 | O=C(Cn1cc2c(n1)CCCC2)NCC1CCCO1 (stereo not drawn) | 3.4% (inactive)
39 | Cc1cc(Cl)ccc1N=Cc1c(O)n(C)c(=O)n(C)c1=O | 9.5% (inactive)
40 | Cn1cccc1C(=O)NC(=O)COC(=O)c1ccccc1O | 9.4% (inactive)
41 | N#Cc1ccccc1-n1c(N)c(C(=O)N2CCCC2)sc1=S | 71% (active)
42 | O=C1NC2=C(CCc3ccccc32)C(c2ccccc2)N1 (stereo not drawn) | -24.4% (inactive)
43 | CCC(C)c1ccc(O)c(N)c1 (stereo not drawn) | 26.6% (inactive)
44 | Cc1[nH]n(-c2cccc3ccccc23)c(=O)c1C=Nc1ccc2[nH]c(=O)[nH]c2c1 | 14.6% (inactive)
45 | Clc1cccc(Cl)c1CNc1ccc(N2CCCC2)cc1 | 87.2% (active)
46 | COc1cc2c(C#N)c(N3CCN(c4ccccc4OC)CC3)nc(N)c2c(N)n1 | 47.2% (inactive)
47 | Cc1cccnc1Nc1nc(-c2ccc(O)cc2)cs1 | -10.5% (inactive)
48 | O=C(OC1CCOC1=O)c1cc(-c2ccccc2)nc2ccccc12 (stereo not drawn) | 8.9% (inactive)
49 | O=[N+]([O-])c1cc2c(cc1C=Nc1ccccc1)OCO2 | 55.1% (active)
50 | Cc1ccc(NC(=O)N(CCCN2CCOCC2)Cc2cccnc2)cc1C | -1.1% (inactive)

Row | SMILES | inhibition
51 | O=Cc1cn(CCC(=O)O)nc1-c1cccc(Br)c1 | -4.6% (inactive)
52 | Cn1c(-c2ccco2)n[nH]c1=S | -5% (inactive)
53 | CC(=O)c1[nH]c(C)c(C(C)=O)c1C | 11% (inactive)
54 | COc1ccc(C(=O)N/N=C(\C)CC(=O)N2CCN(C=O)CC2)cc1 | 5.1% (inactive)
55 | CNC(=O)CN1C(=O)c2cccc3cccc1c23 | -1.5% (inactive)
56 | Cc1cccc(NC(=O)N(C)Cc2cccs2)c1 | 0.5% (inactive)
57 | COc1cc(OC)cc(C(=O)NNC(=S)Nc2ccc(S(N)(=O)=O)cc2)c1 | -10.4% (inactive)
58 | COc1ccccc1-n1c(SCC(=O)NC2CCS(=O)(=O)C2)nc2cc([N+](=O)[O-])ccc21 (stereo not drawn) | 5.5% (inactive)
59 | CCC(OC(=O)c1cccs1)C(=O)NC1CCCCC1 (stereo not drawn) | 3.4% (inactive)
60 | O=[N+]([O-])c1cc([N+](=O)[O-])c2c(=Nc3ccccc3)n(-c3ccccc3)n(O)c2c1 | 10.6% (inactive)
61 | COc1ccc(C)cc1NC(=O)c1nnn(CCc2ccccc2)c1N | 8.1% (inactive)
62 | O=C(Nc1ccnc(-c2cccnc2)n1)c1ccc(F)cc1 | 5% (inactive)
63 | COc1cc(C2NC(=O)NC(c3ccccc3)=C2C(C)=O)ccc1OCC#N (stereo not drawn) | 20.2% (inactive)
64 | CN(C)c1ccc(/C=N/NC(=O)c2nonc2N)cc1[N+](=O)[O-] | 12.7% (inactive)
65 | COc1ccc(N(C)C(=S)Nc2ccc3nc(C)c(C)nc3c2)cc1 | 53.7% (active)
66 | CCOC(=O)c1ccc(CC(=O)c2ccc(O)cc2O)o1 | -14.1% (inactive)
67 | CCc1c(O)cc2n(c1=O)-c1ccc(Cl)cc1C2(C)C | 2.7% (inactive)
68 | NCCc1ccc(O)c(O)c1 | 64.5% (active)
69 | c1ccc(OCc2nnc3sc(-c4cccs4)nn23)cc1 | 65.5% (active)
70 | COc1ccc(C=Nc2ccc3[nH]ncc3c2)c(O)c1 | 47.9% (inactive)
71 | O=C1c2ccccc2C(=O)N1CCSc1ncn[nH]1 | -7.4% (inactive)
72 | CN1CCc2ccccc2C1C1CCNCC1 (stereo not drawn) | -2.5% (inactive)
73 | CC1=Nc2cccc3cccc(c23)N1C | 25.2% (inactive)
74 | CCOC(=O)C1CC(c2ccccc2)=NNC1=O (stereo not drawn) | -6.5% (inactive)
75 | Cc1ccc(NC2=C/C(=N\S(=O)(=O)c3cccs3)c3ccccc3C2=O)c(C)c1 | 0.2% (inactive)

Row | SMILES | inhibition
76 | O=C(CSc1nnnn1C1CCCC1)Nc1cccc(NC(=O)c2ccco2)c1 | 8.3% (inactive)
77 | Oc1ccc(CN2CCN(c3ccccc3)CC2)c2cccnc12 | 35.3% (inactive)
78 | CC(C)CC(C(=O)NC1CCCC1)N(Cc1cccs1)C(=O)c1snc(C(N)=O)c1N (stereo not drawn) | 13% (inactive)
79 | CC(=O)Oc1cccc(N2C(=O)c3ccc(C(=O)O)cc3C2=O)c1 | -31.5% (inactive)
80 | Cc1ccc(C(C(=O)NC2CCCCC2)N2CCC3(CC2)OCCO3)cc1 (stereo not drawn) | 1.6% (inactive)
81 | Cc1ccc(N/C=C/C(=O)c2sc(-c3ccccc3)nc2C)cc1 | 14.3% (inactive)
82 | O=C(NCc1ccccc1)C(c1cccs1)N(C(=O)c1csnn1)C1CC1 (stereo not drawn) | 4.8% (inactive)
83 | O=C(CC(=O)c1cc(Cl)ccc1O)c1ccccc1 | 59.9% (active)
84 | COc1ccc(OC)c(C(=O)COC(=O)c2cc(C)oc2C)c1 | -24.4% (inactive)
85 | Cc1ccc(NC(=O)Cn2cc(C(F)(F)F)cc(Cl)c2=O)cc1Cl | 3.2% (inactive)
86 | CCc1c(C)sc(NC(=O)C2CC2c2ccccc2)c1C(N)=O (stereo not drawn) | 7.7% (inactive)
87 | N#CCSCC(=O)Nc1ccccc1 | 7.9% (inactive)
88 | CN=c1scc(-c2ccccc2F)n1/N=C(\C)c1cccnc1 | -9.3% (inactive)
89 | C(=N\N1CCN(Cc2ccccc2)CC1)/c1cccnc1 | 9.3% (inactive)
90 | Cc1cc2nn(-c3cccc4ccccc34)nc2cc1N | 77.5% (active)
91 | COc1ccc(CNc2cc(NCCCO)c([N+](=O)[O-])c3nonc23)cc1 | 52.3% (active)
92 | Cc1c(C(=O)N/N=C/c2ccc(-c3ccccc3[N+](=O)[O-])o2)sc(N)c1C#N | 55.1% (active)
93 | Cc1c(Cl)cccc1NC(=S)NN | 5.2% (inactive)
94 | CCOC(=O)c1ccc(N=C2NC(=O)CS2)cc1 | 10.2% (inactive)
95 | COc1cc2c(cc1O)CC[C@@H]1[C@@H]2CC[C@]2(C)[C@@H](O)CC[C@@H]12 | 1.7% (inactive)
96 | COc1ccc2c(c1)CC/C(=C/c1ccco1)C2=O | 33.2% (inactive)
97 | Cc1ccc(O)c(CNc2cccc3cccnc23)c1 | 34.8% (inactive)
98 | O=c1cc2[nH]c3ccccc3c(=O)n2nc1-c1ccccc1 | 63.9% (active)
